Growth data for 17 compounds are collected here from PubChem BioAssay (NCI).

This is part of a sample that, as a whole, favours compounds with a hit. Of some 83,000 tested, about 20% had one in any assay.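 Plates (96-well) were seeded with cells, treated with compound at one concentration, and incubated for 48 hours before percent growth was determined.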 Unmarked numbers belong to inactive results. Active and inactive are the calls of the source. The calls were made as follows: active = growth percent below 10; inactive = the rest.

Experiment in all cases: NCI-60 one-dose screen, 48 h (100 = growth as untreated, 0 = no growth, -100 = all killed)
Holding throughout (conditions): 10 µM unless noted

In test [1] the test system is T-47D breast.
Test [2] concerns BT-549 breast.
Test [3] concerns MDA-MB-435 melanoma.
Test [4] has as its system SW-620 colon.
The subject of test [5] is MCF7 breast.
The subject of test [6] is HCT-116 colon.
Test [7] has as its system HCC-2998 colon.
The subject of test [8] is KM12 colon.

For `CCOC(=O)c1c(SC)nn(-c2cc(=O)[nH]c3ccc(Br)cc23)c1N`, the growth in test [1] is 92.9%; in test [2], 116%; in test [3], 107%; in test [4] it was 94.2%; in test [5], 93.4%; in test [6], 89.5%. The growth in test [7] is 102%.
With `COc1cc(C2NC(c3cc(OC)c(OC)c(OC)c3)C(C#N)(C#N)C2(C#N)C#N)cc(OC)c1OC` (configuration not stated), the growth in test [1] was 96.4%; in test [2], 101%; in test [3], 101%; in test [4], 95.8%; in test [5] it was 95.5%; in test [6], 91.1%. For the same compound, the growth in test [7] was 98.7%.
For the compound `COc1ccc2nc(N=Nc3c(O)ccc4ccccc34)sc2c1`, the growth in test [1] is 27.3%; in test [2] it was 53.3%; in test [3], 45.1%; in test [4], 35.8%; in test [5], 13.9%; in test [6], 26.6%. In addition, the growth in test [7] was 45.9%.
Take `Cc1ccc(-c2csc(/N=C3\C(=O)Nc4ccccc43)n2)cc1`: the growth in test [1] was 20%; in test [2] it was 23.6%; in test [3], 12.9%; in test [4], 19.4%; in test [5] it was 6.92% (active); in test [6] it was 4.56% (active). Moreover, the growth in test [7] was 6.25% (active).
Take `Clc1ccc2c(c1)c(-c1ccccc1)nc1nncn12`: the growth is 98.2% in test [1]; 99.8% in test [2]; 113% in test [3]; 116% in test [4]; 99% in test [5]; 106% in test [6]. Further, in test [7], the growth is 113%.
As for `Cc1nn(-c2ccccc2)c(N2CCOCC2)c1/C=N/N=c1\sc2ccccc2n1C`, the growth is 51.7% in test [1]; 81.5% in test [2]; 92.1% in test [3]; 82.7% in test [4]; 68.5% in test [5]; 49.6% in test [6]. In addition, the growth in test [7] was 106%.
Consider `O=C(O)c1cn(C2CC2)c2cc(N3CCN(C(=O)C[n+]4cccc5ccccc54)CC3)c(F)cc2c1=O`, for which the growth is 74% in test [1]; 75.8% in test [2]; 59.5% in test [3]; -17.2% (active) in test [4]; 45.2% in test [5]; 23.7% in test [6]. Besides, the growth in test [7] was 106%.
With `C(=C\c1n(Cc2ccc3ccccc3c2)c(-c2ccccc2)c(-c2ccccc2)[n+]1Cc1ccc2ccccc2c1)/c1ccccc1`, the growth in test [1] was -74.8% (active); in test [2], -83.2% (active); in test [3], -92% (active); in test [4] it was -86.9% (active); in test [5] it was -64.1% (active); in test [6], -80.9% (active). In test [7], the growth was -91.4% (active).
Take `C#CC(=O)Nc1cccc2c1cc(C)n2-c1nc2c(c(NCc3ccccc3)n1)CCCC2`: the growth in test [1] is -41.4% (active); in test [2], -47.3% (active); in test [3], -81.4% (active); in test [4] it was -59.3% (active); in test [5], -39.8% (active); in test [6] it was -70.3% (active). Besides, the growth in test [7] is -89.9% (active).
For the compound `COc1cccc(-c2nc3occn3c2-c2ccnc(NCCCNS(=O)(=O)c3cccc(F)c3)n2)c1`, the growth is 29.3% in test [1]; 96.1% in test [2]; 63.2% in test [3]; 115% in test [4]; 78.1% in test [5]; 82% in test [6]. Further, the growth in test [7] was 127%; in test [8] it was 92.6%.
As for `CCNNC(=O)[C@@H]1[C@H](c2cc(OC)c(OC)c(OC)c2)c2cc3c(cc2[C@H](O)[C@H]1CO)OCO3`, the growth in test [1] was 80.6%; in test [2], -27.2% (active); in test [3] it was -26.9% (active); in test [4] it was 20.5%; in test [5], 10.2%; in test [6], 0.945% (active). Besides, the growth in test [7] was 6.02% (active); in test [8], -5.82% (active).
On to `CC(=O)OCCCCCNc1ccccc1`, for which the growth was 103% in test [1]; 102% in test [2]; 111% in test [3]; 101% in test [4]; 109% in test [5]; 113% in test [6]. Besides, the growth in test [7] is 107%.
For the compound `COc1cc(NCC(C)(O)CN(CC(C)C)CC(C)C)c2nc(C)ccc2c1` (configuration not stated), the growth in test [1] was 7.65% (active); in test [2] it was 92.4%; in test [3], 102%; in test [4] it was 86.5%; in test [5], -46.1% (active); in test [6], 66.3%. In addition, the growth in test [7] was 75.5%.
Turning to `Nc1nnc(C(=O)c2cnc3n(c2=O)CCCCC3)s1`, the growth is 98.5% in test [1]; 108% in test [2]; 106% in test [3]; 100% in test [4]; 98.8% in test [5]; 103% in test [6]. Besides, the growth in test [7] is 106%; in test [8] it was 105%.
As to `COc1ccc(C2CC(c3cccc(Nc4ccncc4)c3)=NN2c2ccc(Cl)cc2)cc1` (configuration not stated), the growth was 65.7% in test [1]; 105% in test [2]; -85.4% (active) in test [3]; -89.4% (active) in test [4]; -16.8% (active) in test [5]; 108% in test [6]. In addition, the growth in test [7] is -13.5% (active).
As for `C=C(C)[C@H]1CC/C(C)=C/CC[C@]2(C)O[C@H]2CC/C(COC(=O)[C@@H](OC(C)=O)[C@H](NC(=O)c2ccccc2)c2ccccc2)=C\[C@@H]1O`, the growth in test [1] is 73.6%; in test [2] it was 97.1%; in test [3] it was 92.3%; in test [4], 105%; in test [5], 81.2%; in test [6], 89.6%. In addition, the growth in test [7] is 96.5%.
Regarding `COc1ccc(/C=N/C2=C(C#N)C(c3ccccc3[N+](=O)[O-])c3ccc4ccccc4c3O2)cc1` (configuration not stated), the growth in test [1] is 79.4%; in test [2], 92.8%; in test [3], 98.5%; in test [4], 97.8%; in test [5], 56.4%; in test [6], 83.3%. Also, the growth in test [7] was 106%.
